# From PubChem BioAssay AID504362 (National Center for Advancing Translational Sciences (NCATS), 2011)
# “And” between values parts separate entries of the source, which are not always exact repeats. Identical values can stand only once. Records with an inconclusive call do not appear. The source made the active and inactive calls. Calls come from the whole dose curve; as a rule, active = well fitted activation curve with a large enough effect; inconclusive = small, poorly fitted or top-dose-only effect; inactive = flat fitted curve, though single readings scatter.
# Assay: qHTS Assay for Identifying a Potential Treatment of Ataxia-Telangiectasia: SAR for Probe
# Conditions: F2112 A-T fibroblasts, NCS-induced pKAP1 AlphaLISA
# Text: NIH Chemical Genomics Center [NCGC] NIH Molecular Libraries Probe Centers Network [MLPCN] MLPCN Grant: MH089030-01 Assay Submitter (PI): Wei Zheng and Yosef Shiloh Ataxia-telangiectasia (A-T) is a devastating and progressive disease for which, there is no cure. Although A-T is a multisystem disease, it is stereotyped characterized by its neurological symptoms such as truncal ataxia, due to cerebellar cortical degeneration of the Purkinje and granule cells. Other symptoms of A-T are telangiectasias (dilated blood vessels), primary immunodeficiency, marked sensitivity to ionizing radiation (IR), chromosomal instability and predisposition to cancer. The underlying genetic cause of A-T is null mutations in the ATM (A-T mutated) gene. ATM is a nuclear serine/threonine kinase that functions as a master regulator of the cellular responses to double strand breaks (DSBs) in the DNA. Upon activation by DSBs, ATM phosphorylates a plethora of downstream targets, including KAP-1 on Ser82452. […] To screen for small molecules that will compensate for the loss of ATM in cells derived from A-T patients, we monitored KAP-1 phosphorylation as a readout for ATM-like activity using an AlphaLISA assay. […]
# qHTS Assay Protocol: Step,Parameter,Value,Description 1. […] Readout, EnVision, EnVision plate reader. […] EnVision protocol for 1536-well AlphaScreen read (30ms excitation, 100ms read), about 10 min/plate.
smiles,measurement,value
CC(=O)c1c(O)c(C)c(O)c(Cc2c(O)c3c(c(C(=O)/C=C/c4ccccc4)c2O)OC(C)(C)C=C3)c1O,Potency,29.2 µM (active) and 10 µM (active)
